Source: the supplement of paper PMC6555819

What follows are sequences tested on VDR:RXRa (NR concentration 270 nM, RXRa partner concentration 90 nM) (assay: PBM binding z-score (relative to random genomic background probes); higher = stronger binding; sequences stand for … in GC…GCGATTGACAGCGTAGAATGAAGG).
Procedure: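 Protein-binding microarray (Agilent 4x180K custom design, double-stranded 60-nt probes: 5' GC cap, 34-nt variable region, 24-nt constant primer region; full probe sequence given). Purified or IVT nuclear receptor:RXRα heterodimers (3:1 NR:RXRα, mostly 270:90 nM) or homodimers were incubated for 1 h in PBS with 2% milk and no ligand, then detected with Alexa488 antibodies. Fluorescence from o1-orientation probes (~5 replicates averaged) was converted to z-scores against 500 random hg19 background probes. Variable regions are seed direct-repeat (DR0–DR5) sites, all their single-nucleotide variants and half-site ablations.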
For TCATATAGTTAAAAGGTGAAAGTCGGTGTGGTAA, the PBM binding z-score was 1.52. TCGAGTAGGTTACCGATGGGGCATTCAGCTTTCT showed a PBM binding z-score of 0.0364. AGAATGAGGTTATTAAGATCAGGGATTTGCGGTC was tested, and the PBM binding z-score was 2.6. GCTAGCAGGCCATTTGGGACACTCAATGACGGGC was tested, and the PBM binding z-score was -0.447. With TTACCAAGGTGAAGGGTCGTTGATGCACGCCTTG the PBM binding z-score was 1.7. For TCTCGGAGTACACGAAGGTCAGAGCTTTCCAGAG, the PBM binding z-score was 2.27. Work on CGAAGGAGGGCATGAGTTGATAGCAAATGCCGAT yielded a PBM binding z-score of 0.513. TCTAGTAGATCAGCAGGTTAAGAAAGCTGGCCAA gave a PBM binding z-score of 0.524. For TCTCGGAGGACACGAAAGGTCAGAGATCGACATC, the PBM binding z-score was 3.42. CCTAGTGGGCCATCAGGTCATTGATATCAACGTT showed a PBM binding z-score of 1.61. TCTGCTAGGTTAGTTGGTCAGCTAACGAGCTGCC was tested, and the PBM binding z-score was -0.449. GCTGCTAGGTCAACTGATGGTCAGCTGAAGCTCG showed a PBM binding z-score of 1.61. TCTGCTAGGTCAGTTTGTCAGCTAACGAGCTGCC was tested, and the PBM binding z-score was 0.205. For TTACCAAGGTGAAAGGTTGTTGATGCACGCCTTG, the PBM binding z-score was 1.15. For ATCTCTAGGTAAGACTCCGTTCAGTGAAGAACGC, the PBM binding z-score was 0.0228. Work on CGTCCTAGGTCAAAGGTCAGTGAAGAGATGACGG yielded a PBM binding z-score of 5.56. With CGTCCAAGGTCATAGGAGGTCAGCGAAGACAGAT the PBM binding z-score was 6.6. With TCTAGTTGGTCAAAAGTCACACACTCGAAATGCG the PBM binding z-score was 1.21. GCTAGTTGGTCAGTAAAAGGTCACACACCGGTCG gave a PBM binding z-score of 3.89. In the case of TCTATTAGTTGATTAGGCCAACCGAAACAGCGGA, the PBM binding z-score is reported as 0.618. TCGAGTAGGTTAGGGGCATACAGAATGGCGTCGA showed a PBM binding z-score of 0.604. CGTCCAAGGTCAATGCTGGGTCAGTGAAAGCATT gave a PBM binding z-score of 4.79. With CTTCCAAGGTCAAGGTCAGTGAAAGAGACTCGAA the PBM binding z-score was 4.87. With ATCTCTATGTAACAAGTTCAGTGAAAGAGAGGAC the PBM binding z-score was 1.26. CCTACAGGGCCACGAAAGGTCATTGATTCAGTGA was tested, and the PBM binding z-score was 4.61. Sequence GCGACTGGGGCATCAGTAGGTTACCATAACTTAA has a PBM binding z-score of -0.141. TCTAGTTGGTCACGGAGGTCACACACGACGGGTA gave a PBM binding z-score of 5.62. TTTCCAAGGTGAGCTGAGGTCGTTGATCCAACTC was tested, and the PBM binding z-score was 4.12. TAGCCTAGGTCATTCAGGGGCCAGTTTAGAAAGC showed a PBM binding z-score of 3.16. Sequence AGTCAAAGTTCAGGACGAAGTAACGTAAAGCACG has a PBM binding z-score of 2. TCTTGTAGATCAAAGGTAAAGAAAGCCGAAGCCT gave a PBM binding z-score of 0.385. For CCTGCTAGGTCATGGTCAGCTCATCTACAGTATG, the PBM binding z-score was 1.8. Work on CCTTACGGGGCACTCCAGGTTATAGCATCGGAGT yielded a PBM binding z-score of 0.0326. CCTAGCAGGCCAATCTGGGTCATTCAAGGCTTGA gave a PBM binding z-score of 1.06. TGAATGAGGTTATAAGATCAGGGAACGTTGCAAA showed a PBM binding z-score of 0.749. With ATATGTAGGTTACATCCGGGTCGTTCAGGCTATG the PBM binding z-score was 2.52. AGTCAAAGTTCATCTAAGTAACGTAAGATATGCT was tested, and the PBM binding z-score was 4.76. TTACCAAGGTGAGCTGAGGTCGTTGAACCAACTC showed a PBM binding z-score of 4.25. Sequence CCTAGCAGGCCAGGGGCACTCAAGCATTTCGCTT has a PBM binding z-score of -0.66. In the case of TCTAGCAGGCCCGAGGGTCACTCAAGAGGTACGG, the PBM binding z-score is reported as 1.14.
